Pf growth 48h: P. falciparum growth inhibition at 48 hours (one generation). AID 504832. 310,000 tested, 5.9% active. P. falciparum luciferase growth in erythrocytes, 48 h. Potency, µM (series often up to 28.7 µM), hits mostly inhibitors
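Erythrocytes infected with P. falciparum carrying an integrated firefly luciferase reporter (2% hematocrit, 0.1% parasitemia final) were exposed to compounds in RPMI 1640 with 0.5% Albumax at 37 C, 5% CO2. Growth inhibition was scored as reduced luminescence.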
Shiga inhibitor: blocks Shiga toxin action in Vero cells | Vero cells, Shiga toxin protein synthesis inhibition reporter | 290,000 tested, 9.2% active | inhibition, % at 38.7 µM; in the data active = inhibition mostly above about 28%, no sharp cut-off; inactive = mostly below about 43%
NS1 function inh: blocks influenza NS1 protein function; Potency, µM (titrated, usually from 46.1 µM); 270,000 tested, 0.4% active; AID 2326; calls by dose curve; note: actives are rising curves; nearly all actives have a fitted effect of over 50% in size
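Recovery from NS1-induced slow growth read by OD600 in budding yeast switched to galactose assay medium (pH 6.0, -URA) at 1:100 dilution. Compound 23 nl per well; the matching strain lacking NS1 serves as control.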
Pf growth 96h: P. falciparum growth inhibition at 96 hours | Potency, µM (top dose mostly 28.7 µM), actives largely listed as inhibitors | 320,000 tested, 6.9% active | P. falciparum luciferase reporter growth, 96 h
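Plates of compound plus infected erythrocytes (2% hematocrit, 0.05% parasitemia final) incubate 96 hours, 37 C, 5% CO2. Detection reagent added; reduced luminescence from the parasites' luciferase reporter flags inhibition.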
Cycloheximide cs: affects cycloheximide protein synthesis inhibition readout, counter-screen. max response, %. cell reporter, cycloheximide protein synthesis inhibition counterscreen. 300,000 tested, 12% active; in the data active = max response mostly above about 13%, no sharp cut-off; inactive = mostly below about 14%; note: read at 38.3 µM for the half of the compounds with a filed dose
Sm TGR block: S. mansoni TGR enzyme inhibition; Q962Y6; 360,000 tested, 3% active; purified TGR, DTNB reduction, TNB absorbance 405 nm; Potency, µM (titrated, usually from 114 µM), usual class: inhibitors; note: nearly all actives have a fitted effect of over 60% in size
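TGR 20 nM + NADPH 100 uM (dispensed conc.), cpd preinc 15 min RT; start with NADPH (500 uM addition) then DTNB (15 mM addition). Kinetic TNB absorbance, 405 nm filter. Four-parameter Hill fit across titration.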
A number is an active result; n = inactive; u = inconclusive; x = no result given; [ ] = another dose, or the depositor's remark. Compounds with a hit are over-represented: about 21% of the library has one in this group of screens. Unless noted, calls come from the whole dose curve; as a rule, active = well fitted curve in the direction sought with a large enough effect; inconclusive = small, poorly fitted or top-dose-only effect, or another doubt; inactive = no such curve, though single readings can be large; an effect the other way counts as inactive or inconclusive.

SMILES	Pf growth 48h	Shiga inhibitor	NS1 function inh	Pf growth 96h	Cycloheximide cs	Sm TGR block
N#CC1=C(N)Oc2c(c(=O)sc3ccccc23)C1c1cccnc1 (stereo not given)	n	n	x	n	n	n
C/C=C/c1ccc(OCCCCOc2ccccc2F)c(OC)c1	n	n	n	u	n	n
Cc1cc(NC(=S)Nc2cccc3ccccc23)n[nH]1	n	70	x	u	28	u
NC(=O)COc1ccc2cc(-c3ccccc3)c(=O)oc2c1	n	62	n	n	32	n
COc1ccc(N2C(=O)C3C(c4ccc(OC)cc4O)NC(Cc4ccccc4)(C(=O)O)C3C2=O)cc1 (stereo not given)	n	n	x	n[5.75 µM]	n	n
CC(C)c1ccc(NC(=O)[C@H](Cc2c[nH]c3ccccc23)NC(=O)[C@@H]2Cc3ccccc3CN2)cc1	u	n	n	u	24	n
CN(C(=O)COC(=O)c1cc(S(=O)(=O)N2CCOCC2)c(Cl)cc1Cl)C1CCS(=O)(=O)C1 (stereo not given)	n	n	n	n[1.15 µM]	n	n
CCC1=C(OC(=O)N(CC)CC)N2C(=O)OC(=NCCc3c[nH]c4ccccc34)[C@]2(C)[C@H]2C1=CC[C@H]1C(=O)N(C)C(=O)[C@H]12	10µM	n	n	u	n	n
CCc1ccc(OCc2nc(-c3ccccn3)no2)c(Br)c1	n	n	n	n	29.0	n
ClCC1=Nc2cccc3cccc(c23)N1	4.1µM	n	n	4.7µM	n	28µM
CC(C)NC(=O)CCCOc1ccc(Cl)cc1Cl	x	n	n	10µM	34	n
COc1cccc(C(=O)Nc2cccc3ccccc23)c1OC	n	27.0	n	u	19.8	n
COc1ccccc1/C=C/C(=O)NC(=S)N1CCN(C)CC1	n	n	n	u	n	n
CSc1ccccc1C(=O)N1CCCC(CCC(=O)NCc2ccc(F)c(F)c2)C1 (stereo not given)	u	n	n	u	n	n
C[C@]1(O)CC[C@H]2[C@@H]3[C@@H](O)CC4=CC(=O)CC[C@@]4(C)[C@H]3CC[C@]21C	x	x	n	x	x	x
Cc1cc(-c2csc(N)n2)c(C)n1Cc1ccco1	n	n	n	u	36.5	n
CCC(C)[C@@H](N)C(=O)N/N=C/c1ccc2ncccc2c1 (stereo not given in full)	u	n	n	12µM	n	n
CCCCn1c(/N=C/c2c[nH]c3ccccc23)nc2ccccc21	u	n	n	n	n	n
COc1ccc(CCN(/C=C2\Sc3ccccc3C2=O)C(C)=O)cc1OC	n	n	n	n	42	n
NC(=O)CCCCC(=O)OCCCc1cccs1	n	n	n	4.7µM	n	u
CC(C)CN1C(=O)c2ccc(C(=O)NCc3ccccn3)cc2C1=O	n	n	n	n	n	n
c1ccc(-c2noc(-c3ccc4c(c3)OCO4)n2)nc1	n	n	u	x	n	n
O=c1ccc2c(-c3ccccc3)c3ccc(O)cc3oc-2c1	x	n	n	n	n	8.9µM
COc1ccc(CCNC(=O)c2cc(-c3cc(C)cc(C)c3O)n[nH]2)cc1OC	u	n	n	u	n	n
COc1ccc(C2Nc3ccccc3C(=O)N2c2ccccc2)cc1COc1ccccn1 (stereo not given)	u	n	n	u	n	u
SMILES	Pf growth 48h	Shiga inhibitor	NS1 function inh	Pf growth 96h	Cycloheximide cs	Sm TGR block
O=C1CC(c2cc(F)cc(F)c2)c2cc3c(cc2N1)OCO3 (stereo not given)	x	x	x	x	x	n
CC(C1CCN(Cc2nc(C3CC3)no2)CC1)N1CCOCC1 (stereo not given)	n	n	n	13µM	n	n
COc1ccc(CNc2ccc(S(N)(=O)=O)cc2)cc1	n	n	n	u	n	n
Cc1ccc(C(=O)N[C@H](C(=O)Nc2sccc2C(N)=O)C(C)C)cc1	n	n	n	u	18	n
CCNS(=O)(=O)c1ccc2nc(NC(=O)/C=C/c3cc(OC)c(OC)c(OC)c3)sc2c1	n	n	n	n	n	n
Cc1cccn2c(=O)cc(COc3cccc(NC(=O)COc4ccc(F)cc4)c3)nc12	x	x	x	x	x	n
